Assay results taken from the supplement of paper PMC4709259.
Counter-ions that a name gives are not always drawn. ± gives the standard deviation.

Each compound was assayed on Jurkat (assay: cell count relative to DMSO control (fraction of control); higher = more cells (less growth inhibition)). Details: 48 h.

SMILES | cell count
Cc1c(N)nc(C(CC(N)=O)NCC(N)C(N)=O)nc1C(=O)NC(C(=O)NC(C)C(O)C(C)C(=O)NC(C(=O)NCCc1nc(-c2nc(C(=O)NCCC[S+](C)C)cs2)cs1)C(C)O)C(O[C@@H]1O[C@@H](CO)[C@@H](O)[C@H](O)[C@@H]1O[C@H]1O[C@H](CO)[C@@H](O)[C@H](OC(N)=O)[C@@H]1O)c1cnc[nH]1 (some centres not stated) [Bleomycin Sulfate] (concentration: 2.5 µM) | 0.297 ± 0.043
CN1C[C@H](C(=O)N[C@]2(C)O[C@@]3(O)[C@@H]4CCCN4C(=O)[C@H](Cc4ccccc4)N3C2=O)C=C2c3cccc4[nH]cc(c34)C[C@H]21 [Ergotamine Tartrate] (concentration: 25 µM) | 0.745 ± 0.057
CN1C(=O)CN=C(c2ccccc2)c2cc(Cl)ccc21 [Diazepam] (concentration: 25 µM) | 0.925 ± 0.098
CN1C[C@H](C(=O)N[C@]2(C)O[C@@]3(O)[C@@H]4CCCN4C(=O)[C@H](Cc4ccccc4)N3C2=O)C[C@@H]2c3cccc4[nH]cc(c34)C[C@H]21 [Dihydroergotamine Mesylate] (concentration: 25 µM) | 0.297 ± 0.092
C[N+]1(C)CCCC(OC(=O)C(O)(c2ccccc2)c2ccccc2)C1 (configuration not stated) [Mepenzolate Bromide] (concentration: 25 µM) | 1.15 ± 0.042
C[N+]1(C)[C@@H]2CC(OC(=O)[C@H](CO)c3ccccc3)C[C@H]1[C@@H]1O[C@@H]12 (stereo partly drawn) [Methscopolamine Bromide ((-)-Scopolamine Methyl Bromide)] (concentration: 25 µM) | 0.683 ± 0.089
COc1ccc2c(c1)[C@]13CCCC[C@@H]1[C@H](C2)N(C)CC3 [Dextromethorphan] (concentration: 25 µM) | 0.841 ± 0.024
